PubChem BioAssay (EPA / NIEHS)
A structure can be active in one record and inactive in another. Activity calls are given as the source filed them. The calls were made as follows: active = hit-call score of the fitted dose curve at least 0.9, where 1 is the maximum; inactive = score below 0.9.

Assay: ATG_AP_1_CIS: Attagene CIS-FACTORIAL HepG2 Assay for human Activator Protein 1 (AP-1) (AID 2282931)
Settings: HepG2 Attagene cis-factorial AP-1 reporter mRNA; actives raise or lower the signal
Protocol: ATG_CIS is a cell-based, multiplexed-readout assay that uses HepG2, a human liver cell line, with measurements taken at 24 hours after chemical dosing in a 24-well plate.ATG_AP_1_CIS is one of 52 assay component(s) measured or calculated from the ATG_CIS assay. It is designed to make measurements of mRNA induction, a form of inducible reporter, as detected with fluorescence intensity signals by Reverse transcription polymerase chain reaction (RT-PCR) and Capillary electrophoresis technology.Data from the assay component ATG_AP_1_CIS was analyzed into 1 assay endpoint. This assay endpoint, ATG_AP_1_CIS, was analyzed with bidirectional fitting relative to DMSO as the negative control and baseline of activity. Using a type of inducible reporter, measures of mRNA for gain or loss-of-signal activity can be used to understand the reporter gene at the transcription factor-level as they relate to the gene FOS and JUN. Furthermore, this assay endpoint can be referred to as a primary readout, because this assay has produced multiple assay endpoints where this one serves a reporter gene function. To generalize the intended target to other relatable targets, this assay endpoint is annotated to the dna binding intended target family, where the subfamily is basic leucine zipper.
Human liver HepG2 cells are transiently transfected with multiple reporter transcription units (MRTUs) in 6-well plates using FuGene 6 reagent (Roche; 3 ml FuGene/1 mg DNA). The MRTU constructs are regulated by a cis-regulating element (promoter). […] A major difference between the CIS and TRANS system is that in CIS activities of endogenous TFs are measured, whereas the TRANS assay evaluates changes in activities of exogenous, chimeric NR-Gal4 proteins. […] At the end of 24 hour incubation, total RNA was isolated using TriZol reagent (Invitrogen). The isolated RNA is then reverse-transcribed using oligo(dT) primer and Mo-MLV reverse transcriptase (Invitrogen) with DNAse I (Ambion) treatment for 30 min. The one-tenth of the produced cDNA was amplified by PCR using Taq DNA polymerase (Invitrogen) and two reporter sequence-specific primers. The PCR products were fluorescently labeled by primer extension with 6-arboxyfluorescein (6-FAM) 5'-labeled reporter sequence-specific primer (2 min at 95 C, 20 s at 68 C and 10 min at 72 C) and these products were digested with 5U of HpaI (New England Biolabs) for 2h at 37 C. The fragments were purified using Qiaquick PCR columns (Qiagen), analyzed on an ABI 3130xL genetic analyzer (Applied Biosystems) with peak positions identified by using a set of X-rhodamine (ROX)-labeled MapMarker1000 molecular weight standards (BioVentures). The raw capillary electrophoresis data was processed using Attagraph software (Attagene).

Question: Which outcome does the source give for `C=CC(=O)OCC(F)(F)C(F)F` here?
Answer: Its outcome is “inactive”.

Question: With `CCOP(=O)(O)C(N)=O` as the compound, how does the outcome read?
Answer: Its outcome is “inactive”.

Question: For `C=CC(=O)OCC(CC)(COC(=O)C=C)COC(=O)C=C`, which AC50 is on record?
Answer: The AC50 was 113 µM (active).

Question: Which outcome does the source give for `COC(=O)C(F)(F)C(F)(F)OC(F)(C(F)(F)F)C(F)(F)OC(F)=C(F)F` (stereo not given) here?
Answer: Its outcome is “inactive”.

Question: And the AC50?
Answer: Its AC50 is 9.89 µM (active).

Question: For `c1ccc2c(c1)Nc1ccccc1S2`, which outcome is on record?
Answer: Its outcome is “inactive”.

Question: For `CC(C)(C)c1ccccc1OP(=O)(Oc1ccccc1)Oc1ccccc1`, which AC50 is on record?
Answer: Its AC50 is 116 µM (active).

Question: Which outcome does the source give for `NC(=O)C(F)(F)C(F)(F)F` here?
Answer: The outcome was “inactive”.

Question: Which outcome does the source give for `O=S1(=O)OCC2C(CO1)C1(Cl)C(Cl)=C(Cl)C2(Cl)C1(Cl)Cl` (stereo not given) here?
Answer: The outcome was “inactive”.

Question: With `CCOP(=S)(OCC)SCSCC` as the compound, how does the outcome read?
Answer: The outcome was “inactive”.

Question: With `O=c1ssc(Cl)c1Cl` as the compound, how does the outcome read?
Answer: The outcome was “inactive”.

Question: With `C/C(=N\NC(=O)Nc1cc(F)cc(F)c1)c1ncccc1C(=O)O` as the compound, how does the outcome read?
Answer: Its outcome is “inactive”.

Question: For `CCCCOCC1CO1` (stereo not given), which outcome is on record?
Answer: Its outcome is “inactive”.

Question: With `CNC(=O)Oc1ccc(N(C)C)c(C)c1` as the compound, how does the outcome read?
Answer: The outcome was “inactive”.

Question: Which outcome does the source give for `Nc1ccc([N+](=O)[O-])cc1Cl` here?
Answer: Its outcome is “inactive”.

Question: For `c1nc[nH]n1`, which outcome is on record?
Answer: The outcome was “inactive”.

Question: Which outcome does the source give for `CCCCN(CCCC)SN(C)C(=O)Oc1cccc2c1OC(C)(C)C2` here?
Answer: The outcome was “inactive”.

Question: For `CN(C)C(=O)Cl`, which outcome is on record?
Answer: Its outcome is “inactive”.

Question: With `c1ccc(OP(Oc2ccccc2)Oc2ccccc2)cc1` as the compound, how does the outcome read?
Answer: Its outcome is “inactive”.

Question: For `CC(Cl)(Cl)C(=O)O`, which outcome is on record?
Answer: The outcome was “inactive”.

Question: With `CCOS(=O)(=O)OCC` as the compound, how does the outcome read?
Answer: The outcome was “inactive”.

Question: For `O=C(O)C(F)(F)C(F)(F)C(=O)O`, which outcome is on record?
Answer: Its outcome is “inactive”.

Question: For `CCN(CC)C1CCCCC1`, which outcome is on record?
Answer: The outcome was “inactive”.

Question: For `CCCCC(CC)COP(=O)(Oc1ccccc1)Oc1ccccc1` (stereo not given), which AC50 is on record?
Answer: The AC50 was 29.5 µM (active).

Question: Which outcome does the source give for `O=S(=O)(c1ccc(O)cc1)c1ccc(O)cc1` here?
Answer: The outcome was “inactive”.

Question: For `CCOP(=S)(S)OCC`, which outcome is on record?
Answer: The outcome was “inactive”.

Question: With `FC(F)(F)C(F)(C(F)(F)F)C(F)(F)C(F)(F)CC1CO1` (stereo not given) as the compound, how does the outcome read?
Answer: The outcome was “inactive”.

Question: For `COC(N)=O`, which outcome is on record?
Answer: Its outcome is “inactive”.

Question: Which outcome does the source give for `Nc1cc2c3c(c1)C(c1ccccc1)=N[C@@H](NC(=O)c1cccnc1)C(=O)N3CC2` here?
Answer: The outcome was “inactive”.

Question: With `CCCCc1ccccc1` as the compound, how does the outcome read?
Answer: Its outcome is “inactive”.

Question: With `CC(C)CBr` as the compound, how does the outcome read?
Answer: The outcome was “inactive”.

Question: For `O=P(Oc1ccccc1)(Oc1ccccc1)Oc1ccccc1`, which AC50 is on record?
Answer: Its AC50 is 52.6 µM (active).

Question: With `N#C/C=C/c1ccccc1` as the compound, how does the outcome read?
Answer: The outcome was “inactive”.

Question: Which outcome does the source give for `Oc1ccccc1Br` here?
Answer: The outcome was “inactive”.

Question: Which outcome does the source give for `Cn1[nH]nnc1=S` here?
Answer: Its outcome is “inactive”.

Question: Which outcome does the source give for `OCC(F)(F)OC(F)(F)C(F)(F)OC(F)(F)C(F)(F)OC(F)(F)F` here?
Answer: Its outcome is “inactive”.

Question: For `Cc1cc(C)c(C(=O)P(=O)(c2ccccc2)c2ccccc2)c(C)c1`, which outcome is on record?
Answer: Its outcome is “inactive”.

Question: For `Nc1ccc(Sc2ccc(N)cc2)cc1`, which outcome is on record?
Answer: Its outcome is “inactive”.

Question: Which outcome does the source give for `CC(O)C(F)(F)C(F)(F)F` (stereo not given) here?
Answer: Its outcome is “inactive”.

Question: Which AC50 does the source give for `CO/N=C(/C(=O)OC)c1ccccc1COc1ccccc1C` here?
Answer: Its AC50 is 8.54 µM (active).
